From PubChem
ADAM10 inh: human ADAM10 inhibitors, primary screen, biochemical, QFRET, HTS; Disintegrin and metalloproteinase domain-containing protein 10 (Homo sapiens), O14672; recombinant ADAM10, EDANS/DABCYL FRET peptide cleavage, 3 h; hit rate 0.62% among 370,000; inhibition, % at 7 µM;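 active = inhibition above a per-campaign cutoff equal to the mean of compounds falling between control-based bounds plus 3 SD, cut at about 20% in these data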
PLCb3 inh: human PLC-beta3 inhibitors, primary screen, biochemical, fluorescence. inhibition, % at 12.2 µM. Purified PLC-beta3, fluorogenic substrate. AID 720704, 2013. hit rate 0.18% among 370,000; in the data active = inhibition above about 11%
ADAM17 inh: ADAM17 inhibitors, primary screen, biochemical, QFRET | Disintegrin and metalloproteinase domain-containing protein 17 (Homo sapiens), P78536 | inhibition, % at 6.95 µM | recombinant ADAM17, EDANS/DABCYL FRET peptide cleavage | hit rate 0.83% among 370,000;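 active = inhibition above the mean of compounds lying between control limits plus 3 SD, set per campaign, cut at about 8.5% in these data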
sPLA2-III inh: human group III sPLA2 inhibitors, primary screen, biochemical, QFRET, BODIPY PC-A2 liposome substrate; Group 3 secretory phospholipase A2 (Homo sapiens), Q9NZ20; QFRET BODIPY PC-A2 liposome hydrolysis, fluorescence; inhibition, % at 12.2 µM; hit rate 0.56% among 370,000;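 active = inhibition above mean plus 3 SD of compounds lying within the high and low control bounds, cut at about 19% in these data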
PLCg1 inh: PLC-gamma1 enzyme inhibitors, primary screen, biochemical, fluorescence, purified enzyme; 1-phosphatidylinositol 4,5-bisphosphate phosphodiesterase gamma-1 (Homo sapiens), P19174; fluorogenic substrate; inhibition, % at 12.2 µM; hit rate 0.84% among 370,000; AID 720700, 2013; in the data active = inhibition above about 9.5%
Target sequence (P19174 whole entry, looked up): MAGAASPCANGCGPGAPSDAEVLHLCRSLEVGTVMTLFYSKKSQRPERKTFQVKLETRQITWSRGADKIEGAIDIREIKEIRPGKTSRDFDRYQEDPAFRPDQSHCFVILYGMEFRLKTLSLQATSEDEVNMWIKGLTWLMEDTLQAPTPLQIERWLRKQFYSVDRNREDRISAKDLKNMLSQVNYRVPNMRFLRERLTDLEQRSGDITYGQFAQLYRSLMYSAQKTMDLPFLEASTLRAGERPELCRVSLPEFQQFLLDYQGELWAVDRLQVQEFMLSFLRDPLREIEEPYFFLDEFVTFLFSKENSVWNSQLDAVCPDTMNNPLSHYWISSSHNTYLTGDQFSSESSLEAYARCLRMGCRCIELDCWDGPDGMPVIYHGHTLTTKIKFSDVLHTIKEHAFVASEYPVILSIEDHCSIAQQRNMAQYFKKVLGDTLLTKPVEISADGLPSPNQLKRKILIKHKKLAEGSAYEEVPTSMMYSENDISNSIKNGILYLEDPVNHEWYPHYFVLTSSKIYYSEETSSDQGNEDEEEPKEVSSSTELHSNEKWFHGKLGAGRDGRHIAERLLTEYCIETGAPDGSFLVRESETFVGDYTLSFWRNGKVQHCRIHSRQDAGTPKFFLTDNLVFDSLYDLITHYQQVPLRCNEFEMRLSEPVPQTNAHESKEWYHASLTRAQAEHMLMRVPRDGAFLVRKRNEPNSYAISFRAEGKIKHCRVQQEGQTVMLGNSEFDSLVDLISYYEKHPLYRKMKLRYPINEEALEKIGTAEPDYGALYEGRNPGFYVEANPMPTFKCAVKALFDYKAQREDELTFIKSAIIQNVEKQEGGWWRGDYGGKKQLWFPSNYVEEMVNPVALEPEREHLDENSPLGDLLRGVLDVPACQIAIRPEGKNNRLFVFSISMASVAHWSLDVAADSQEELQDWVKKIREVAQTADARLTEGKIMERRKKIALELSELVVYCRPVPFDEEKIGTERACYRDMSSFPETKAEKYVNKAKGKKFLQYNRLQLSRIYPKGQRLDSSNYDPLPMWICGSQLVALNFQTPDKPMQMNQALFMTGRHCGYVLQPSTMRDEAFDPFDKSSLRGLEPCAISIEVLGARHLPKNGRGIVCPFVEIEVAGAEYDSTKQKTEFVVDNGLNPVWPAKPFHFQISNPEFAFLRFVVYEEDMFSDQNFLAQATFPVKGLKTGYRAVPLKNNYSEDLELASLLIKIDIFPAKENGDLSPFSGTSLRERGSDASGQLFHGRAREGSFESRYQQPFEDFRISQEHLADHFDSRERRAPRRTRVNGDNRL
KLK7 zymogen act: proKLK7 zymogen activators, primary screen, biochemical, fluorescence intensity; hit rate 0.9% among 370,000; purified proKLK7, EDANS-DABCYL substrate fluorescence; 100% is mature enzyme control, 0% vehicle; activation, % at 7 µM; Kallikrein-7 (Homo sapiens), P49862;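 active = activation above the mean of all tested compounds plus 3 SD, computed per campaign excluding outliers beyond control limits, cut at about 13% in these data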
proKLK7 act conf: proKLK7 zymogen activators, confirmation, biochemical, fluorescence intensity, triplicate; shares compounds with KLK7 zymogen act; purified proKLK7, EDANS-DABCYL substrate fluorescence; scaled: vehicle 0, mature enzyme 100; activation, % at 7 µM; hit rate 68% among 3,200; AID 686949, 2013;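 active = activation, as change over the incubation, above the mean of all tested compounds plus 3 SD, cut at about 13% in these data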
EDANS interfere: EDANS-DABCYL substrate optical interference, artefact control for kallikrein-7 zymogen activator project, biochemical, fluorescence intensity, high throughput | shares compounds with KLK7 zymogen act | no enzyme, 4 h; solvent 0%, active enzyme control 100% | activation, % at 7 µM | hit rate 80% among 3,200 | AID 686952, 2013;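 active = activation above the all-compound mean plus 3 SD, ignoring values outside control-based bounds, cut at about 4.8% in these data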;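 note: value is the 4 h activation minus the activation read at time zero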
Large screens that a line does not name were inactive (follow-up assays come after a bar, where shown). In the library only some 3.4% were active in any assay of this set; here they are far more common.

COC(=O)c1ccc2nc(-c3ccc(Cl)cc3)c(Cc3ccccc3)n2c1	none
CCNC(=O)N1CCN(c2ccc(N3CCN(C(=O)NCC)[C@@H](C)C3)c(C)c2)[C@H](C)C1	none
CCCCOCC1CN(Cc2ccccc2OC)S(=O)(=O)c2cc(Cl)ccc2O1 (stereo not drawn)	none
CC(C)(C)Nc1nc2ccc([N+](=O)[O-])cc2o1	none
COc1ccc(-n2nc(C(=O)Nc3ccc(OC)c(OC)c3)c3c4ccccc4n(C)c3c2=O)cc1	none
COc1cccc2c1cc1c(=O)n(CC(=O)NCCCN3CCN(C)CC3)nc(C)n12	KLK7 zymogen act 60 | proKLK7 act conf 83 | EDANS interfere 76
CCc1nn(CC(=O)NCCN2CCOCC2)c(=O)c2cc3c(OC)cccc3n12	KLK7 zymogen act 27 | proKLK7 act conf 19 | EDANS interfere 28
C#CCOc1ccc(C2C3=C(COC3=O)Nc3cc4c(cc32)OCO4)cc1OC (stereo not drawn)	KLK7 zymogen act 68.5 | proKLK7 act conf inactive | EDANS interfere inactive
COc1ccccc1Oc1c(C)oc2cc(OC(=O)c3ccco3)ccc2c1=O	KLK7 zymogen act 131 | proKLK7 act conf 785 | EDANS interfere 792
CCOc1c2ccc(C(=O)NCc3ccco3)cc2nn1CCOC	KLK7 zymogen act 18 | proKLK7 act conf 24 | EDANS interfere 29
Cc1cccc(C2Nc3ccccc3C(=O)N2CCc2ccccc2)n1 (stereo not drawn)	KLK7 zymogen act 21 | proKLK7 act conf inactive | EDANS interfere 11
COC(=O)C1=C(C)N(Cc2ccc(Br)cc2)C(=S)NC1c1ccccc1 (stereo not drawn)	none
CCCC1(c2ccccc2)NC(=O)N(CC(=O)NCc2ccc(OC)cc2)C1=O (stereo not drawn)	none
CC(C)C[C@@H]1COc2cccc(N3CCCCC3)c2S(=O)(=O)N1	none
CCN(CC)Cc1c(O)ccc2c(=O)c(-c3ccc4c(c3)OCCO4)coc12	none
CCCCOc1ccc(CSCCN)cc1Cl	none
OCCC1CN(Cc2cccn2-c2cccnc2)CCN1Cc1ccccc1 (stereo not drawn)	none
Cc1cc(C2CCCCC2)n(O)c(=O)c1	none
CC1CCN(Cc2cc(=O)oc3cc(O)c(Cl)cc23)CC1	KLK7 zymogen act 48.1 | proKLK7 act conf 70.3 | EDANS interfere 70.9
CCOc1ccccc1NC(=O)N1CCCC1C(=O)NCc1cccs1 (stereo not drawn)	none
C=CCCC1CN(Cc2ccc(OC)cc2)S(=O)(=O)c2c(Oc3cc(C)c(C)c(C)c3)cccc2O1 (stereo not drawn)	none
CSCCCNC(=O)Cn1nc(Cc2ccncc2)c2ccccc2c1=O	none
CCN(CC(=O)NCc1ccc(Cl)cc1)C(=O)/C=C/c1cc(OC)c(OC)c(OC)c1	none
CC(C)NC(=O)COc1ccc2c(c1)C(=O)CC(C)(C)O2	KLK7 zymogen act 37 | proKLK7 act conf 81 | EDANS interfere 85
COC(=O)Cc1c(C)c2ccc(OC(=O)c3ccccc3)cc2oc1=O	KLK7 zymogen act 422 | proKLK7 act conf 632 | EDANS interfere 512
CC1CN(Cc2cc(=O)oc3cc(O)c(Cl)cc23)CC(C)O1 (stereo not drawn)	KLK7 zymogen act 87.4 | proKLK7 act conf 73.4 | EDANS interfere 69.5
c1ccc2c(c1)CCN(C1=Nc3cccc4cccc1c34)C2	KLK7 zymogen act 14 | proKLK7 act conf inactive | EDANS interfere 8.2
COc1ccc(-c2csc(NC(=O)CCS(=O)(=O)c3ccccc3)n2)c(OC)c1	none
CN(C)c1ccc(/C=C2\SC(N3CCCCC3)=NC2=O)cc1	none
O=C(Nc1cccc(S(=O)(=O)N2CCOCC2)c1)c1ccco1	none
CC(=O)Nc1cccc(-c2cccc3nccn23)c1	KLK7 zymogen act 18 | proKLK7 act conf 24 | EDANS interfere 27
CCC1(c2ccccc2)NC(=O)N(CC(=O)Nc2ccc3c(C)cc(=O)oc3c2)C1=O (stereo not drawn)	none
CC(C)C[C@H]1COc2ccc(Cl)cc2S(=O)(=O)N1C[C@H](NC(=O)OC(C)(C)C)C(C)C	none
O=C(CCn1ccnc1)Nc1ccc2ccccc2c1	none
COCCCn1c(CCC(=O)O)ccc1-c1cccs1	KLK7 zymogen act 12.7 | proKLK7 act conf inactive | EDANS interfere 8.7
COc1cccc(CNC(=O)[C@H]2CCCN2C(=O)[C@H]2CCCN2C(=O)c2ccc(OC(F)(F)F)cc2)c1	none
Cc1ccc(S(=O)(=O)c2cc3ccc(O)cc3oc2=O)cc1C	KLK7 zymogen act 44 | proKLK7 act conf 62 | EDANS interfere 68
CCN1C=C(C(=O)OC)C(c2cccc(OC)c2OC)C(C(=O)OC)=C1	KLK7 zymogen act 45 | proKLK7 act conf 76 | EDANS interfere 74
O=C1c2ccccc2NC(c2ccncc2)N1c1ccccn1 (stereo not drawn)	KLK7 zymogen act 35.9 | proKLK7 act conf 18.4 | EDANS interfere 29.4
Cc1cccn2c(=O)c3cc(C(=O)NCCc4ccccc4)c(=N)n(Cc4ccco4)c3nc12	none
C=CCn1c(N)c(C(=O)OCCC)c2nc3ccccc3nc21	KLK7 zymogen act 60 | proKLK7 act conf 52 | EDANS interfere 50
CC(NC(=O)OC(C)(C)C)C(=O)Oc1ccc2ccc(=O)oc2c1 (stereo not drawn)	KLK7 zymogen act 89 | proKLK7 act conf 466 | EDANS interfere 445
